Compound activity deposited in PubChem BioAssay by National Center for Advancing Translational Sciences (NCATS).
DT40 TDP1 CPT – qHTS for Inhibitors of human tyrosyl-DNA phosphodiesterase 1 (TDP1): qHTS in cells in presence of CPT | hit rate 12% among 420,000 | chicken DT40 Tdp1-/-;hTDP1 cells + 20 nM CPT, ATP luminescence, 48 h | Potency, µM (titrated, usually from 46.2 µM), most hits filed as inhibitors; further: nearly all actives have a fitted effect of over 55% in size
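Cell growth measured by CellTiter-Glo luminescence after a minimum 48 h, 37 C compound exposure with 20 nM CPT in Tdp1-knockout DT40 cells stably expressing hTDP1, seeded 400/well; qHTS titration format.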
TDP1 block – qHTS Assay for Inhibitors of Tyrosyl-DNA Phosphodiesterase (TDP1) | recombinant TDP1, AlphaScreen DNA substrate cleavage | Potency, µM (top dose mostly 130 µM), most hits filed as inhibitors | hit rate 0.28% among 350,000 | AID 485290, 2010 | Tyrosyl-DNA phosphodiesterase 1 (Homo sapiens), Q9NUW8; further: nearly all actives have a fitted effect of over 40% in size
Target sequence (Q9NUW8 whole entry, looked up): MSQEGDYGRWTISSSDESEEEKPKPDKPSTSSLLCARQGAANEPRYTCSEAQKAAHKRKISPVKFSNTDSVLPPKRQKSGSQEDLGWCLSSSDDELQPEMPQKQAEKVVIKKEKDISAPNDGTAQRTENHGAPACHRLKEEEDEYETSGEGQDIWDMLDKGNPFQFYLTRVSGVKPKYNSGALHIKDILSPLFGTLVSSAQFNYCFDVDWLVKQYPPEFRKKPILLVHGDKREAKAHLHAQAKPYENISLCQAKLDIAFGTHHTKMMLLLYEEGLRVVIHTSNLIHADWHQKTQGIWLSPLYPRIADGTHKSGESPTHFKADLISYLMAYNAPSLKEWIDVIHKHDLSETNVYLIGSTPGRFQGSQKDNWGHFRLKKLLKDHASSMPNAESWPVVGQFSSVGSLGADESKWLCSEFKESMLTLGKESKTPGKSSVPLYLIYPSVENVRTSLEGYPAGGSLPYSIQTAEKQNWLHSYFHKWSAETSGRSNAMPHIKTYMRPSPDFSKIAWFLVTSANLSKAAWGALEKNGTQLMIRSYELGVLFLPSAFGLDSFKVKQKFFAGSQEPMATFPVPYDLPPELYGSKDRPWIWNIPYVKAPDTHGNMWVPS
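Recombinant human Tdp1 (E. coli-expressed, 1 nM final) preincubated with compounds 15 min at room temperature, then 5'-biotin/3'-phosphotyrosine-FITC DNA substrate (15 nM final) added for 5 min. AlphaScreen beads (10 ug/ml final) added 10 min; cleavage lowers signal.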
TDP1 cell noCPT – qHTS for Inhibitors of human tyrosyl-DNA phosphodiesterase 1 (TDP1): qHTS in cells in absence of CPT. DT40 Tdp1-/- hTDP1 cells, no CPT, ATP luminescence, 48 h. Potency, µM (top dose mostly 46.2 µM), usual class: inhibitors. AID 686978, 2013. hit rate 15% among 420,000; further: nearly all actives have a fitted effect of over 55% in size
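DT40 Tdp1-/-;hTDP1 cells, no CPT (DMSO vehicle only), 400 cells/well; compounds pin-transferred; ≥48 hr, 37 °C; CellTiter-Glo 30 min RT dark, luminescence read.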
ClpP mod – qHTS Assay for Activators of ClpP | purified B. subtilis ClpP, FRET peptide cleavage, 20 min | hit rate 1.9% among 340,000 | ATP-dependent Clp protease proteolytic subunit (Bacillus subtilis (strain 168)), P80244 | Potency, µM (titrated, usually from 57.5 µM); active means well fitted falling curve with a large enough effect; inconclusive means small, poorly fitted or top-dose-only effect; inactive means no such curve, though single readings can be large or run the other way; further: the source files actives as falling curves though it sought activators and does not explain the sign; nearly all actives have a fitted effect of over 65% in size
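ClpP 10 microg/mL final, pH 8 Tris/KCl buffer with BSA, glycerol, Tween-20; compound pinned in; FRET-FV substrate; RT 20 min; Ex320/Em430; ΔFRET vs ADEP 5.8 microM, DMSO, no enzyme.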
Of the large screens only hits and unclear results are named; the others gave an inactive call. An excerpt weighted towards active compounds, which were near 17% of everything screened. Unless noted, the call rests on the fitted dose curve; in most records, active means well fitted curve in the direction sought with a large enough effect; inconclusive means small, poorly fitted or top-dose-only effect, or another doubt; inactive means no such curve, though single readings can be large; an effect the other way counts as inactive or inconclusive.

O=C(Nc1nc2ccccc2[nH]1)c1ccccc1O	none (no result: TDP1 block)
Cc1cccc(C)c1NC(=S)N1CCCN(Cc2ccc(F)cc2)C1	TDP1 cell noCPT inconclusive (no result: ClpP mod)
CCOc1ccc(NC(=O)Nc2c(C)n(C)n(-c3ccccc3)c2=O)cc1	none
O=C(CSc1nnc2ccccn12)NC(=O)c1ccccc1Cl	TDP1 block 25µM
COc1cccc(NC(=O)CN(C)C(=O)/C=C/c2cn(-c3ccccc3)nc2-c2ccc(OC)c(OC)c2)c1	DT40 TDP1 CPT inconclusive, TDP1 cell noCPT 18.4µM, ClpP mod inconclusive (no result: TDP1 block)
NC(=O)Cc1nc(-c2ccc([N+](=O)[O-])cc2)cs1	DT40 TDP1 CPT 10.3µM, TDP1 cell noCPT inconclusive (no result: ClpP mod)
Cc1ccc(OCC(=O)Nc2oc(-c3ccccc3)c(-c3ccccc3)c2C#N)cc1	DT40 TDP1 CPT 20.6µM, TDP1 cell noCPT 16.4µM, ClpP mod inconclusive (no result: TDP1 block)
COc1ccc(OC)c(NC(=O)CC2C(=O)NCCN2C(=O)C(F)(F)F)c1 (stereo unspecified)	none
CC(OC(=O)c1ccccc1NCc1ccco1)C(=O)Nc1ncc(Cl)cc1Cl (stereo unspecified)	DT40 TDP1 CPT inconclusive, TDP1 cell noCPT inconclusive, ClpP mod 31.6µM
CC(C)CCNC(=O)C(c1ccc(O)cc1)N(C(=O)C1COc2ccccc2O1)c1cccc(O)c1 (stereo unspecified)	DT40 TDP1 CPT inconclusive, TDP1 cell noCPT 21µM (no result: ClpP mod)
O=C(NC(c1ccccc1)c1cnccn1)C1CCN(Cc2ccc(Cl)c(Cl)c2)CC1 (stereo unspecified)	DT40 TDP1 CPT 9.2µM, TDP1 cell noCPT 13µM (no result: TDP1 block)
CCCCCCn1cnc2c(c1=O)c1nc3ccccc3nc1n2/N=C/c1ccco1	DT40 TDP1 CPT inconclusive, TDP1 cell noCPT 18µM
CCOC(=O)[C@]12CCCC=C1N(Cc1ccco1)C(=O)[C@H](CC(=O)NCc1cccc3ccccc13)C2	DT40 TDP1 CPT inconclusive, TDP1 cell noCPT inconclusive (no result: TDP1 block)
O=C(O)C1CC(CCCP(=O)(O)O)CCN1 (stereo unspecified)	none (no result: DT40 TDP1 CPT, TDP1 cell noCPT, ClpP mod)
CC(C)C[C@@H](CN(C)N=O)N(C[C@H](Cc1ccccc1)N(CCc1ccccc1)N=O)N=O	DT40 TDP1 CPT inconclusive, TDP1 cell noCPT 18µM
FC(F)(F)c1cnc(Sc2ncn[nH]2)c(Cl)c1	none (no result: ClpP mod)
COc1ccc([N+](=O)[O-])cc1C(=O)Nc1ccc(Cc2ccncc2)cc1	TDP1 cell noCPT inconclusive
CCN(CC)C(=S)S	DT40 TDP1 CPT 24µM, TDP1 cell noCPT inconclusive (no result: ClpP mod)
CC(C)CC(=O)Nc1nc2c(s1)CC(C(C)(C)C)CC2 (stereo unspecified)	DT40 TDP1 CPT 16.4µM, TDP1 cell noCPT 14.6µM
Cc1ccc(C(=O)COC(=O)c2ccco2)cc1C	none
CCN(CC)S(=O)(=O)c1ccc2[nH]cc(C(=O)NCCN3CCCCC3C)c(=O)c2c1 (stereo unspecified)	ClpP mod inconclusive
CCOc1ccc(/C=C/C(=O)Nc2ccc3nc(N(CC)CC)cc(C)c3c2)cc1OC	DT40 TDP1 CPT 5.2µM, TDP1 cell noCPT 10µM
Cn1c(=N)n(CC(=O)c2ccc(Cl)c(Cl)c2)c2ccccc21	DT40 TDP1 CPT 13µM, TDP1 cell noCPT 16µM (no result: TDP1 block)
COc1ccc(-c2nnc(SCC(=O)O)n2Cc2ccccc2)cc1	none (no result: TDP1 block, ClpP mod)
O=C(CN1CCN(C(=O)c2ccco2)CC1)Nc1cc(C(F)(F)F)ccc1Cl	DT40 TDP1 CPT inconclusive, TDP1 cell noCPT 23µM
CCOC(=O)C1=C(N)n2c(s/c(=C\c3ccco3)c2=O)=C(C(=O)OCC)C1c1ccco1 (stereo unspecified)	DT40 TDP1 CPT 5.6µM, TDP1 cell noCPT 5µM
COc1ccc(N2CCN(C(=S)Nc3ccccc3)CC2)cc1	none (no result: TDP1 block)
COc1ccc2c(CCNC(=O)/C=C/c3ccc(OC)c(OC)c3)c[nH]c2c1	DT40 TDP1 CPT inconclusive, TDP1 cell noCPT 18.4µM (no result: TDP1 block, ClpP mod)
COc1cc(C(CC(=O)N2CCOCC2)c2c(OC)cc(OC)c3c(-c4ccccc4)cc(=O)oc23)cc(OC)c1OC (stereo unspecified)	none (no result: DT40 TDP1 CPT, TDP1 cell noCPT, ClpP mod)
COc1ccccc1N=c1scc(-c2ccc3c(c2)NC(=O)CO3)n1CC1CCCO1 (stereo unspecified)	TDP1 cell noCPT 18µM
Cc1ccc(C(=O)N2CCN(c3ccccc3F)CC2)cc1S(=O)(=O)N1CCOCC1	TDP1 cell noCPT inconclusive (no result: ClpP mod)
CCOC(=O)c1c(C)[nH]c(C(=O)N/N=C\c2ccccc2O)c1C	DT40 TDP1 CPT 4.1µM, TDP1 cell noCPT 3.7µM
CCOC(=O)C1(Cc2ccccc2C)CCCN(S(=O)(=O)c2cccnc2)C1 (stereo unspecified)	DT40 TDP1 CPT inconclusive, TDP1 cell noCPT 16.4µM
O=c1[nH]c(=O)n(C2CC(O)C(CO)O2)cc1F (stereo unspecified)	DT40 TDP1 CPT inconclusive, TDP1 cell noCPT inconclusive (no result: ClpP mod)
CCC1Cc2c(nc(N)c3c(N)nc(N4CCOCC4)c(C#N)c23)O1 (stereo unspecified)	DT40 TDP1 CPT inconclusive, TDP1 cell noCPT inconclusive
CCOC(=O)CSc1nc(-c2ccc(F)cc2)cc(C(F)(F)F)c1C#N	ClpP mod inconclusive
Cc1ccc(S(=O)(=O)C(CNC(=O)C(=O)NCCc2ccccc2)c2cccs2)cc1 (stereo unspecified)	DT40 TDP1 CPT 16.4µM, TDP1 cell noCPT 14.6µM
CN(C)c1ncc2nc(-c3ccc(F)cc3)c(=O)n(C3CC3)c2n1	none (no result: TDP1 block, ClpP mod)
Cc1ccc(-c2nc3ccc(Br)cn3c2Cc2cccc(Cl)c2)cc1	DT40 TDP1 CPT 15µM, TDP1 cell noCPT 9.2µM (no result: TDP1 block)
COCCOc1ccc(C(F)(F)F)cc1NC(=O)c1ccccc1F	ClpP mod 25.1µM
Cc1cc(C(=O)CSc2nnc(-c3ccco3)o2)c(C)n1CC1COc2ccccc2O1 (stereo unspecified)	DT40 TDP1 CPT 16.4µM, TDP1 cell noCPT 20.6µM
Cn1cc(CNCc2ccc(OC(F)(F)F)cc2)c(-c2ccc3c(c2)OCCO3)n1	DT40 TDP1 CPT 7.3µM, TDP1 cell noCPT 2.6µM
CN(c1ccccc1)c1nc(N)c([N+](=O)[O-])c(N2CCCCC2)n1	DT40 TDP1 CPT inconclusive, TDP1 cell noCPT inconclusive
COc1ccccc1/C=C/c1onc(C)c1S(=O)(=O)N1CCC(C(=O)N2CCC(C)CC2)CC1	DT40 TDP1 CPT 21µM, TDP1 cell noCPT 16µM
CCN(CC)S(=O)(=O)c1ccc(C(=O)N2CCc3ccccc32)cc1	DT40 TDP1 CPT inconclusive, TDP1 cell noCPT inconclusive (no result: ClpP mod)
COc1ccc(C(=O)NCc2c(C)oc(C)c2C(=O)O)cc1	ClpP mod 15.8µM (no result: TDP1 block)
O=S(=O)(O)c1cc(O)c2c(O)c(N=Nc3cc(Cl)ccc3O)c(S(=O)(=O)O)cc2c1	DT40 TDP1 CPT 18.4µM, TDP1 cell noCPT 18.4µM (no result: TDP1 block, ClpP mod)
COCCNC(=O)Cc1ccc(NC(=O)N2CCCCc3ccccc32)cc1	none
COc1ccc(C2/C(=C(/O)c3ccc(F)cc3)C(=O)C(=O)N2c2ccccn2)cc1OC (stereo unspecified)	DT40 TDP1 CPT inconclusive, TDP1 cell noCPT 23.1µM (no result: TDP1 block, ClpP mod)
COc1ccccc1NS(=O)(=O)c1cccc(NC(=O)CCNC(=O)c2ccccc2OC)c1	DT40 TDP1 CPT inconclusive
